The values that follow come from PubChem BioAssay (Tox21).

A short description of assay [1]: qHTS assay to identify small molecule antagonists of the glucocorticoid receptor (GR) signaling pathway - cell viability counter screen (AID 720693). Also: nearly all actives have a fitted effect of over 55% in size. On the technique in general: Quantitative high-throughput screening tests each substance at several concentrations.
The nature of assay [2]: qHTS assay for identifying genotoxic compounds that show differential cytotoxicity against isogenic chicken DT40 cell lines with known DNA damage response pathways - wild type cell line (AID 743012). Also: nearly all actives have a fitted effect of over 60% in size. Also: potency is read from the fitted curve at half-maximal effect. The method, boiled down: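 Wild type DT40, 300 cells/well, ~0.5 h settle at 37 C/5% CO2; compounds in DMSO added by pintool; 40 h at 37 C/5% CO2; CellTiter-Glo, 30 min RT; luminescence.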

A short description of assay [3]: qHTS assay for identifying genotoxic compounds that show differential cytotoxicity against isogenic chicken DT40 cell lines with known DNA damage response pathways - Rev3 mutant cell line (AID 743014). Also: nearly all actives have a fitted effect of over 55% in size. Also: potency is read from the fitted curve at half-maximal effect.
Assay [4] can be described thus: qHTS assay for identifying genotoxic compounds that show differential cytotoxicity against isogenic chicken DT40 cell lines with known DNA damage response pathways - Rad54/Ku70 mutant cell line (AID 743015). Also: nearly all actives have a fitted effect of over 60% in size. Also: potency is read from the fitted curve at half-maximal effect.
The nature of assay [5]: qHTS assay to identify small molecule antagonists of the androgen receptor (AR) signaling pathway - cell viability counter screen (AID 743033; also: nearly all actives have a fitted effect of over 45% in size).
Assay [6] is described as follows: qHTS assay to identify small molecule antagonists of the androgen receptor (AR) signaling pathway using the MDA cell line - cell viability counter screen (AID 743041; also: nearly all actives have a fitted effect of over 45% in size). The method, boiled down:
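MDA-kb2 AR-luc cells (MMTV-luciferase, AR/GR responsive) treated with compounds plus R1881 agonist for 16 h at 37C. CellTiter-Fluor added at 15.5 h; fluorescence read after 30 min in the same wells.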

Assay [7] is described as follows: qHTS assay to identify small molecule antagonists of the thyroid receptor (TR) signaling pathway - cell viability counter screen (AID 743064). Also: nearly all actives have a fitted effect of over 50% in size. The method, boiled down:
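Rat GH3 pituitary tumor cells stably expressing two TR response elements driving luciferase were plated, rested 4 h, then dosed with library compounds and T3 (1 nM final). After 23.5 h at 37 °C, CellTiter-Fluor was added for 30 min and fluorescence recorded.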

Assay [8] is described as follows: qHTS assay to identify small molecule antagonists of the thyroid receptor (TR) signaling pathway (AID 743065). Also: series mostly up to about 70 µM; nearly all actives have a fitted effect of over 55% in size. An outline of the steps: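 GH3.TRE-Luc rat pituitary cells (two TREs driving luciferase) were dosed with compound, then stimulated with 1 nM T3 (final) for 23.5 h at 37 C. ONE-Glo luminescence was the read-out, with CellTiter-Fluor fluorescence as the cytotoxicity counter-screen.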

The test system of assay [9] is thyroid hormone receptor (rat, GH3 cells). The assay can be described thus: qHTS assay to identify small molecule agonists of the thyroid receptor (TR) signaling pathway (AID 743066; calls by dose curve).
For assay [10], the target named is Estrogen receptor (Homo sapiens) (UniProt P03372). Nature of the assay: qHTS assay to identify small molecule antagonists of the estrogen receptor alpha (ER-alpha) signaling pathway (AID 743069; active = well fitted curve in the direction sought with a large enough effect in the signal ratio in the repeat runs, not every such curve was filed as active; the % refers to the signal ratio). An outline of the steps:
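HEK293 ER-alpha-UAS-bla GripTite cells, held overnight in 2% charcoal-stripped FBS, 5,000 cells/well, preincubated 4 h, then compound plus 17beta-estradiol for 18 h at 37C. Beta-lactamase read by LiveBLAzer B/G FRET substrate, 2 h at room temperature.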

Assay [11] in a line: qHTS assay to identify small molecule antagonists of the estrogen receptor alpha (ER-alpha) signaling pathway - cell viability counter screen (AID 743074; calls by dose curve;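 also: HEK293 cells carrying ER-alpha-UAS-bla reporter stimulated with 17beta-estradiol; nearly all actives have a fitted effect of over 45% in size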).
Assay [12] has as its target Estrogen receptor (Homo sapiens) (UniProt P03372). Nature of the assay: qHTS assay to identify small molecule agonists of the estrogen receptor alpha (ER-alpha) signaling pathway (AID 743075; calls by dose curve).
Assay [13] has the same target. The assay can be described thus: qHTS assay to identify small molecule agonists of the estrogen receptor alpha (ER-alpha) signaling pathway using the BG1 cell line (AID 743079). Also: nearly all actives have a fitted effect of over 20% in size. Also: potency is read from the fitted curve at half-maximal effect.
A short description of assay [14]: qHTS assay to identify small molecule antagonists of the estrogen receptor alpha (ER-alpha) signaling pathway using the BG1 cell line (AID 743080; calls by dose curve;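 also: BG1 cells stimulated with 17beta-estradiol alongside compound; series mostly up to about 70 µM; nearly all actives have a fitted effect of over 25% in size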). The method, boiled down: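 Seeding, 24 h rest, compound transfer from DMSO, 17beta-estradiol addition, 21.5 h incubation, CellTiter-Fluor (30 min, 37 C), then ONE-Glo (30 min, room temperature): this sequence was run on BG1-Luc-4E2 reporter cells.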

Assay [15] is described as follows: qHTS assay to identify small molecule antagonists of the estrogen receptor alpha (ER-alpha) signaling pathway using the BG1 cell line - cell viability counter screen (AID 743081).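 Also: compound given together with 17beta-estradiol as the ER stimulus; nearly all actives have a fitted effect of over 45% in size.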 Also: potency is read from the fitted curve at half-maximal effect.
The target of a further assay is Aromatase (Homo sapiens) (UniProt P11511). Nature of the assay: qHTS assay to identify aromatase inhibitors (AID 743083). Also: nearly all actives have a fitted effect of over 55% in size. Also: potency is read from the fitted curve at half-maximal effect.
In assay [16] the target is Androgen receptor (Homo sapiens) (UniProt P10275). The assay can be described thus: qHTS assay to identify small molecule agonists of the androgen receptor (AR) signaling pathway (AID 743036; active = well fitted activation curve with a large enough effect in the signal ratio in the repeat runs, with a control signal flat, not every such curve was filed as active; the % refers to the signal ratio). The method, boiled down: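 Quantitative HTS of the Tox21 10K library in HEK293 cells bearing a stably integrated UAS-controlled beta-lactamase reporter. Compound exposure lasted 16 h at 37C. Reporter activity was detected by FRET substrate fluorescence after 2 h at room temperature.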

Assay [17] shares this target. Nature of the assay: qHTS assay to identify small molecule agonists of the androgen receptor (AR) signaling pathway using the MDA cell line (AID 743040; also: nearly all actives have a fitted effect of over 20% in size). An outline of the steps:
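MDA-kb2 breast carcinoma cells carrying MMTV-luciferase (responsive to AR and GR), plated 5 h then treated 16 h with compounds at 37C, 0% CO2. Read-out was ONE-Glo luminescence after 30 min at room temperature.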

For assay [18] the target is unchanged. Nature of the assay: qHTS assay to identify small molecule antagonists of the androgen receptor (AR) signaling pathway using the MDA cell line (AID 743042; also: nearly all actives have a fitted effect of over 55% in size). An outline of the steps: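 MDA-kb2 breast carcinoma cells carrying MMTV-luciferase (AR/GR responsive) were co-treated with compounds and the agonist R1881 for 16 h at 37C. Inhibition read as ONE-Glo luminescence; CellTiter-Fluor fluorescence measured in parallel for cytotoxicity.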

For assay [19] the target is unchanged. The assay can be described thus: qHTS assay to identify small molecule antagonists of the androgen receptor (AR) signaling pathway (AID 743035; active = well fitted inhibition curve with a large enough effect in the signal ratio in the repeat runs, not every such curve was filed as active; the % refers to the signal ratio). An outline of the steps: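 Fluorescence from a beta-lactamase FRET substrate (LiveBLAzer B/G, 2 h, room temperature) measured inhibition of R1881-stimulated signaling in GeneBLAzer AR-UAS-bla HEK293 cells exposed to compound for 16 h at 37C.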

Where “and” joins values, the source holds several entries; their conditions need not be identical. Equal entries are not always repeated. Results filed as inconclusive are left out. Some structures have more than one record in an assay (separate samples or runs), and their calls can disagree. Calls of active or inactive are those of the source. Unless noted, calls follow the shape of the dose curve; as a rule, active = well fitted curve in the direction sought with a large enough effect in the repeat runs; inconclusive = weak or mixed curves; inactive = no such curve, though single readings can be large; an effect the other way counts as inactive or inconclusive.

Androgen receptor (Homo sapiens), sequence (P10275 whole entry, looked up): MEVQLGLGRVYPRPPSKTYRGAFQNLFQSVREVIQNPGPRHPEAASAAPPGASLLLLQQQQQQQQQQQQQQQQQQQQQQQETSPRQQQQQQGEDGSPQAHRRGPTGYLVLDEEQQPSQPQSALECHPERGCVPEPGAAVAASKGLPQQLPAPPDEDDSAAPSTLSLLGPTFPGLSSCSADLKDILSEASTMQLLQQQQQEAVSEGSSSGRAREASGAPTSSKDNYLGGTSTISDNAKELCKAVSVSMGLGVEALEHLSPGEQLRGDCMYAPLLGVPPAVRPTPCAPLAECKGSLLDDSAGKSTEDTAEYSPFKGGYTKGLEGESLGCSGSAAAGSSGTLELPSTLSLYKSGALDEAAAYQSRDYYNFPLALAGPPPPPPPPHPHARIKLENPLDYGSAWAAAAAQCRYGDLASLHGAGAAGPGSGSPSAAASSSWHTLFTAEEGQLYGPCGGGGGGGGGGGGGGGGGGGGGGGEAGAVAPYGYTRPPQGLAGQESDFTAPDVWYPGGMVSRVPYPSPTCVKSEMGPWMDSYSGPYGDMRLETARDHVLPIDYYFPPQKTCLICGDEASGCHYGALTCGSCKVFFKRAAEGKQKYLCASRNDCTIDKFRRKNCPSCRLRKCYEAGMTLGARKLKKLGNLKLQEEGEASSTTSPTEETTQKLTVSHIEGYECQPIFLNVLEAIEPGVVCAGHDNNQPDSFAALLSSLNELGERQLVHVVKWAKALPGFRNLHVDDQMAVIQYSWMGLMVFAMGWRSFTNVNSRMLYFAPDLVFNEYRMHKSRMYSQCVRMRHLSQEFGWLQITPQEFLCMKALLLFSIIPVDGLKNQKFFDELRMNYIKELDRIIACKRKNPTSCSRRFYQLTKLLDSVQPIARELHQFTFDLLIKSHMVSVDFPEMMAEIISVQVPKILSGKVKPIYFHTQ
Estrogen receptor (Homo sapiens), sequence (P03372 whole entry, looked up): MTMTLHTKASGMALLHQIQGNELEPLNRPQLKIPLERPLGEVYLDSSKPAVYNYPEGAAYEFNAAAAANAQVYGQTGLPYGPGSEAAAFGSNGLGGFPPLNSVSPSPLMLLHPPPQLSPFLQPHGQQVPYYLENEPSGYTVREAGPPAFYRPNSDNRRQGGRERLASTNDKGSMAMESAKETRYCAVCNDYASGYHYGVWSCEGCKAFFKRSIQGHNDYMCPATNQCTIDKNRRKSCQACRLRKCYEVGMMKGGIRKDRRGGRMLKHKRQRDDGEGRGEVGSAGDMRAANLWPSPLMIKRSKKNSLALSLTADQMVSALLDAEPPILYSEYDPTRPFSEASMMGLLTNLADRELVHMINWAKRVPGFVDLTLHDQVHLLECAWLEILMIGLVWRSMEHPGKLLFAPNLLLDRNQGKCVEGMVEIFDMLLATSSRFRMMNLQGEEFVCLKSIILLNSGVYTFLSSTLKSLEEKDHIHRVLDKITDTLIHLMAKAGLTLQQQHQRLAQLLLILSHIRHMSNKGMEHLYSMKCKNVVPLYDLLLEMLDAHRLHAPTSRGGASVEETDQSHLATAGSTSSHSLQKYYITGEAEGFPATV
Aromatase (Homo sapiens), sequence (P11511 whole entry, looked up): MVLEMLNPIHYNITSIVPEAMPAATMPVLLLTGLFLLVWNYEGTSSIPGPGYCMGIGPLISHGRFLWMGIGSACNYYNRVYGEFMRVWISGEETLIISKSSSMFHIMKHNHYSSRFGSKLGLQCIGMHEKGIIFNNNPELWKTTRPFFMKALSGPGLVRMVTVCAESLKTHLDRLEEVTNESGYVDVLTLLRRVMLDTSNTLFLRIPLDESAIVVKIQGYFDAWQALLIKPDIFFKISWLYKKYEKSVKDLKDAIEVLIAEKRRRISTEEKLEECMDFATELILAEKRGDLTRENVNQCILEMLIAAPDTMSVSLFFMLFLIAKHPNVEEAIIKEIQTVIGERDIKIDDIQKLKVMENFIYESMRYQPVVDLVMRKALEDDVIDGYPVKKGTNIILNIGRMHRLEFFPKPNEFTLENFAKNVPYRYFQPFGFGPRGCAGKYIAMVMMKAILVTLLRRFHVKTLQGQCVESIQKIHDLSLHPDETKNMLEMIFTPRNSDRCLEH

As for `COc1ccccc1O`, the Potency result in [1], in assay [2], in assay [3], in assay [4], in assay [6] and in assay [7] was “inactive” each time. Also, the Potency entry in [8], in [10], in [12], in assay [13], in [14] and in assay [15] was “inactive” throughout. For the same compound, in the assay with Aromatase (Homo sapiens), the Potency entry was “inactive”. Besides, the call in assay [5], in assay [9] and in assay [11] was inactive.

Turning to `COc1cc(C=O)ccc1O`, the Potency entry in assay [1], in assay [2], in assay [3], in [4], in [17] and in assay [6] was “inactive” each time. The Potency result in assay [18], in [7], in [8], in assay [12], in [13] and in [14] was “inactive” in each case. The Potency entry (in assay [15]; with Aromatase (Homo sapiens)) was “inactive” throughout. Moreover, the result in [5], in assay [16], in [9] and in [11] was inactive.

As for `CCc1cc(C(N)=S)ccn1`, the Potency result in assay [1], in [2], in assay [3], in assay [4], in assay [6] and in assay [7] was “inactive” in each case. Further, the Potency result in [8] and in assay [15] was “inactive” throughout. In addition, the outcome in assay [5], in assay [9] and in assay [11] was inactive.

Consider `CCCCNC(=O)NS(=O)(=O)c1ccc(N)cc1`, for which the Potency result in [1], in assay [2], in assay [3], in assay [4], in assay [6] and in [7] was “inactive” in each case. Besides, the Potency entry (in assay [8]; in assay [15]; in the assay with Aromatase (Homo sapiens)) was “inactive” throughout. Further, the result in assay [5], in [9] and in assay [11] was inactive.

For the compound `OCCCc1ccccc1`, the Potency result in [1], in [2], in [3], in [4], in assay [6] and in assay [7] was “inactive” in each case. Besides, the Potency entry in assay [8], in assay [10], in [12], in assay [13], in assay [14] and in assay [15] was “inactive” in each case. Moreover, the Potency result in the assay with Aromatase (Homo sapiens) was “inactive”. For the same compound, the call in [5], in assay [9] and in assay [11] was inactive.

For `CN(C)C=O`, the Potency result in [1], in [2], in assay [3], in assay [4], in [6] and in assay [7] was “inactive” each time. Besides, the Potency result in assay [8], in assay [10], in assay [12], in assay [13], in [14] and in assay [15] was “inactive” in each case. Moreover, the Potency result in the assay with Aromatase (Homo sapiens) was “inactive”. Also, the compound was called inactive in assay [5], in assay [9] and in assay [11].

On to `CC(C)Cc1ccc(C(C)C(=O)O)cc1` (stereo unspecified), for which the Potency result in [1], in [2], in [3], in assay [4], in [6] and in assay [7] was “inactive” each time. The Potency entry (in assay [8]; in [10]; in assay [12]; in assay [14]; in [15]; with Aromatase (Homo sapiens)) was “inactive” throughout. The outcome in assay [5], in [9] and in assay [11] was inactive. For the same compound, in assay [13], the Potency entry is “inactive and 68.6 µM (active)”.

Take `Cc1cccc(C)c1O`: the Potency entry in assay [1], in assay [2], in assay [3], in [4], in assay [19] and in assay [17] was “inactive” in each case. Moreover, the Potency result in [6], in [18], in assay [7], in [8], in assay [10] and in assay [12] was “inactive” in each case. For the same compound, the Potency entry (in assay [13]; in assay [14]; in assay [15]; with Aromatase (Homo sapiens)) was “inactive” in each case. Also, the compound was called inactive in [5], in assay [16], in assay [9] and in assay [11].

As to `CCCCCCCCCCCCCC(=O)OC(C)C`, the Potency result in assay [1], in assay [2], in [3], in assay [4], in assay [19] and in assay [17] was “inactive” each time. For the same compound, the Potency result in assay [6], in [18], in assay [7], in [8], in assay [10] and in assay [12] was “inactive” in each case. Also, the Potency entry (in assay [14]; in assay [15]; in the assay with Aromatase (Homo sapiens)) was “inactive” throughout. In addition, the outcome in assay [5], in assay [16], in [9] and in assay [11] was inactive. The Potency in [13] was 29.8 µM (active) and inactive.

As for `COc1ccc(O)cc1`, the Potency result in assay [1], in [2], in assay [3], in [4], in assay [19] and in [17] was “inactive” each time. In addition, the Potency entry (in [6]; in assay [18]; in assay [7]; in assay [8]; in [15]; with Aromatase (Homo sapiens)) was “inactive” each time. The result in assay [5], in assay [16], in [9] and in assay [11] was inactive.

For `NC(=O)N/N=C/c1ccc([N+](=O)[O-])o1`, the Potency entry in assay [1], in assay [6], in assay [7], in assay [8], in assay [10] and in assay [12] was “inactive” throughout. Moreover, the Potency result in [13] and in assay [14] was “inactive” each time. For the same compound, the Potency entry in assay [2] is “inactive and 30.6 µM (active)”; in assay [3], “inactive and 43.3 µM (active)”; in [4], 29.8 µM (active) and inactive and 38.6 µM (active); in assay [15] it was “inactive and 54.5 µM (active)”; with Aromatase (Homo sapiens), “inactive and 62.9 µM (active)”. The result in assay [5], in assay [9] and in [11] was inactive.

Regarding `C=CC(=O)NC(C)(C)CS(=O)(=O)O`, the Potency entry in assay [1], in assay [2], in assay [3], in [4], in assay [6] and in [7] was “inactive” in each case. For the same compound, the Potency entry in [8], in assay [10], in [12], in assay [13], in assay [14] and in [15] was “inactive” each time. Also, in the assay with Aromatase (Homo sapiens), the Potency entry was “inactive”. For the same compound, the compound was classed as inactive in [5], in assay [9] and in assay [11].

For the compound `CCn1cc(C(=O)O)c(=O)c2ccc(C)nc21`, the Potency result in assay [1], in assay [2], in assay [3], in assay [4], in assay [6] and in assay [7] was “inactive” each time. In addition, the Potency entry in assay [8], in assay [10], in assay [12], in [13], in assay [14] and in [15] was “inactive” each time. The Potency result with Aromatase (Homo sapiens) is “inactive”. Further, the outcome in assay [5], in assay [9] and in assay [11] was inactive.

Take `NC(=O)OCC(COC(N)=O)c1ccccc1`: the Potency entry in assay [1], in [2], in assay [3], in assay [4], in [19] and in assay [17] was “inactive” throughout. In addition, the Potency result in assay [6], in [18], in [7], in assay [8], in assay [10] and in assay [12] was “inactive” each time. The Potency result (in [13]; in assay [14]; in assay [15]; with Aromatase (Homo sapiens)) was “inactive” throughout. The result in [5], in assay [16], in assay [9] and in assay [11] was inactive.

Turning to `NC(=O)c1ccc([N+](=O)[O-])cc1Cl`, the Potency result in [1], in [2], in assay [3], in [4], in assay [6] and in [7] was “inactive” in each case. Moreover, the Potency result (in assay [8]; in assay [15]; with Aromatase (Homo sapiens)) was “inactive” in each case. The compound was classed as inactive in assay [5], in assay [9] and in [11].
